# Results from PubChem BioAssay (NCI).
# Several values for one entry are separate records, joined by “and”; a condition that tells them apart may be missing. Identical values can stand only once. The panel holds about 79,000 compounds, 15% with a hit somewhere; the sample as a whole holds those more often. A number with no mark means an inactive call. Activity calls are given as the source filed them. Rule as the data show it: active = growth inhibition above about 70%; inactive = the rest.
# Experiments:
# [1] = NCI Yeast Anticancer Drug Screen. Data for the rad50 strain (AID 155);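 also: 0% = growth of vehicle-only cultures of the same strain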; details: S. cerevisiae rad50 strain growth inhibition; at 50.0 µM; stronger effect = higher value
# How it was run: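 Relative growth inhibition (compound vs vehicle) was measured in yeast with a defined repair-gene alteration.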
# [2] = NCI Yeast Anticancer Drug Screen. Data for the mec2-1 strain (AID 157); details: S. cerevisiae mec2-1 strain, at 50.0 µM, stronger effect = higher value
# How it was run: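 Using mec2-1 yeast: add compound, measure growth, express inhibition versus vehicle-treated cultures.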
# [3] = NCI Yeast Anticancer Drug Screen. Data for the sgs1 mgt1 strain (AID 161);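 also: 0% = growth of cultures given vehicle only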; details: S. cerevisiae sgs1 mgt1 strain, at 50.0 µM, stronger effect = higher value
# How it was run: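 This yeast growth screen uses a strain with defined DNA-repair lesions; compound-treated growth is compared with vehicle-treated growth.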
# [4] = NCI Yeast Anticancer Drug Screen. Data for the cln2 rad14 strain (AID 165);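 also: 0% = growth equal to vehicle treated cultures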; details: S. cerevisiae cln2 rad14 strain, at 50.0 µM, stronger effect = higher value
# How it was run: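 Yeast strain cln2 rad14, bearing defects in cell cycle control and DNA repair, serves as the test system; values reflect growth inhibition compared with vehicle.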
# [5] = NCI Yeast Anticancer Drug Screen. Data for the bub3 strain (AID 167); details: S. cerevisiae bub3 mutant strain, at 50.0 µM, stronger effect = higher value
# How it was run: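 Screening used yeast with an engineered genetic alteration affecting cell cycle control. Compound-exposed cultures were compared with vehicle cultures, and reduced growth was taken as inhibition.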
# [6] = NCI Yeast Anticancer Drug Screen. Data for the mlh1 rad18 strain (AID 175); details: S. cerevisiae mlh1 rad18 strain growth inhibition; at 50.0 µM; stronger effect = higher value
# How it was run: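 Steps: expose repair-defective yeast to compound; measure growth; express inhibition against vehicle-treated controls.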
Compound,growth inhibition [1],growth inhibition [2],growth inhibition [3],growth inhibition [4],growth inhibition [5],growth inhibition [6]
CNN,19.6%,-4.8%,34.1%,3.3%,-1.8%,40.1%
CC1C2CCC3C(O)C2(CC(O)C2(O)C1CC(O)C2(C)C)CC3(C)O (stereo not drawn),11.6%,-24.8%,6.85%,13.3%,-5.15%,-4.35%
Cc1ccc(O)cc1,-27.4%,24.1%,-22%,-31.2%,1.1%,-30.1%
CC1=C[C@H]2O[C@@H]3[C@H](O)[C@@H](O)[C@](C)(C2(COC(=O)CCl)CC1)[C@@]31CO1 (stereo partly drawn),87% (active),89.7% (active),87.7% (active),90.2% (active),88.5% (active),
O=C(Nc1ccc(N(CCCl)CCCl)cc1)Oc1ccc(C(=O)O)cc1,6.75%,6%,10.1%,9.3%,15.2%,20.5%
CC12CC3OC(=O)C1COC14OC5(C2C1=O)C(O)(CCC1C4CC(O)C2(O)CC=CC(=O)C12C)C(=O)OC35C (stereo not drawn),5.85%,7.95%,8.3%,11.2%,-1.3%,-40.8%
CCCCCCCCCCCCCC[As](=O)(O)O,6.4%,17.9%,21.3%,1.65%,4.5%,44.5%
CN(C)C(=S)Oc1c(Cl)cc(S(=O)(=O)F)cc1Cl,35.4%,12.9%,15.2%,19.6%,-6.5%,21.4%
C[C@]12Cc3cnc(-c4ccccc4)nc3C[C@@H]1CC[C@@H]1[C@@H]2CC[C@@]2(C)[C@H]1CC[C@]2(C)O,23.6%,25.1%,13.1%,9.55%,39.5%,20.1%
Cc1c[n+]2ccc3ccccc3c2c2ccccc12,-3.9%,-10.9%,-8.65%,-78.2%,-3.2%,-11.7%
CN1CCN(Cc2ccccc2)C(C#N)C1 (stereo not drawn),-2.6%,-8.75%,-0.35%,-25.9%,-17.4%,-11.7%
NC(=O)C(Cl)(Cl)CCl,14.7%,-34.5%,-12.4%,1.5%,-2.5%,6.65%
CCN(CCCl)c1cc(CN(C)C)cc(NC(=O)c2cc(C(=O)Nc3cc(CN(C)C)cc(N(CC)CCCl)c3)n(C)n2)c1,60.2%,-10.3%,27.9%,20%,-3.3%,3.05%
CC(C)CCCC(C)CO[P+](=O)OCC(C)CCCC(C)C (stereo not drawn),31.9%,7.4%,18.5%,20.4%,5.8%,1.25%
CC(C)[C@]12O[C@H]1[C@@H]1O[C@]13[C@]1(O[C@H]1C[C@H]1C4=C(CC[C@@]13C)C(=O)OC4)[C@@H]2O,4.6%,2.9%,-20.1%,-5.1%,-17.2%,
CC(=O)[O-].N.N.N.N.[Co+3].[O-][Cl+3]([O-])([O-])[O-].[OH3+],-2.35%,7.3%,-1.45%,16.1%,21.9%,2.7%
CCOC(=O)C(CC(C)C)NC(=O)C(N)Cc1ccc(N(CCCl)CCCl)cc1 (stereo not drawn),-2.4%,-8.9%,-27.1%,-17.6%,-30.1%,
O=S(=O)(c1ccc(O)cc1)c1ccc(O)cc1,-5.25% and 0.75%,-2.8% and -7.6%,-3.75% and -4.95%,-11.7% and -36.2%,1.85% and -8.15%,2.55% and -4.05%
O=C([O-])CC(=O)[O-].[NH-][C@@H]1CCCC[C@H]1[NH-].[Pt+4],-14.2%,-15.5%,-24.5%,-25.1%,-24.5%,
COc1cccc(C2CC23C(=O)NC(=O)NC3=O)c1 (stereo not drawn),-18%,-14.2%,-2.1%,6.6%,-19.2%,-21.2%

Compound,growth inhibition [1],growth inhibition [2],growth inhibition [3],growth inhibition [4],growth inhibition [5],growth inhibition [6]
O=C1NC(=O)C(F)C(O)N1 (stereo not drawn),-22.8%,-17.8%,-6.15%,-14.8%,16.1%,-8.2%
ClCCCCl,13.2%,-15.8%,-3.85%,-7.4%,4.9%,-27.6%
COc1ccc2[nH]cc(CCN)c2c1,3.95%,-12.4%,-13.5%,-10.4%,3.6%,-24.1%
O=C1C=CC(=O)c2c(O)cccc21,27.4%,13.2%,38%,15.4%,41.3%,29.2%
CCC1(O)C(=O)OCc2c1cc1n(c2=O)Cc2cc3ccc(C=O)cc3nc2-1 (stereo not drawn),39.5%,19%,-17.5%,2.3%,-24.7%,
C/C(=N\N=C(\[Se])N(C)C)c1ccccn1,86.9% (active),89.9% (active),89.7% (active),89.3% (active),87.1% (active),
O=C(Nc1cccs1)c1c(O)[nH]c(=S)[nH]c1=O,-1.35%,20.9%,25.1%,16.8%,7.05%,4.5%
NC(=Nc1ccccc1)N/N=C/c1c[nH]c2ccccc12,-15.2%,-14.9%,-20.2%,3.45%,-7.15%,-50%
CCOP(=O)(CSCCC1(C)NC(=O)NC1=O)OCC (stereo not drawn),8.6%,-9.7%,23.9%,2.65%,7.2%,7.45%
N#CCCCBr,-2.7%,-15.8%,7.2%,-13.8%,-2%,11.8%
C=CC(=O)NCNC(=O)C=C,21.9% and 5.15%,19.3% and 1.85%,8.75% and -4.05%,10.6% and 4.3%,5.25% and -11.3%,-15.8% and -2.9%
[Cr+3].[NH-]CC[NH-].[NH-]CC[NH-].[NH-]CC[NH-].[O-][Cl+3]([O-])([O-])O,19.2%,1.2%,1.05%,-5.15%,1%,-1.8%
CCOP(=S)(OCC)N(C)C(=O)Oc1cccc(C(C)C)c1,0.95%,-1.05%,8.95%,-6.1%,-20.4%,12.2%
COc1ccc2nc3cc(Cl)ccc3c(NCCCN(CCCl)CCCl)c2c1,51%,19.2%,37.2%,34.2%,7.6%,
O=NNc1ccc(Cl)cn1,-11.5%,3.75%,3.1%,-1.45%,-18.3%,3.3%
CC(N)CN.CC(N)CN.[Cl-].[O]=[Os+2]=[O] (stereo not drawn),-31%,-13.4%,-16.6%,2.05%,-16.1%,-13.6%
Fc1ccc(C(Cl)(Cl)Cl)cc1,-8.9%,-33.5%,2.75%,-17.2%,-17.1%,6.2%
CCC(Br)(CC)C(N)=O,-33.5%,-5.4%,-26.1%,-89.7%,-28.1%,-27.9%
COc1ccc(C(=O)O)cc1OC,-0.25%,9.45%,-18.8%,7.4%,-9.5%,5%
O=c1cccc2n1CC1CNC[C@H]2C1,16.6%,9.5%,5.8%,7.75%,12.6%,-4.85%
